Measured values from PubChem BioAssay (NCATS).
For part of these data: Entries with a potency or affinity are not part of this list. Active and inactive are the calls of the source. How the calls were made is not given here.

Experiments:
[1] = Ebola virus entry assay, green fluorescence channel
[2] = Ebola virus entry assay, ratio channel
[3] = Ebola virus entry assay, green channel fluorescence

Measured: efficacy
Wherever efficacy is given: 0% is about no effect.

CCC(C(=O)NC(=O)NC(C)=O)c1ccccc1 (centres undefined)
inactive: [1] -14.5% | [2] | [3]

Nc1nc(-c2ccccc2)c(Br)c(=O)[nH]1
inactive: [1] -17% | [2] | [3]

CC(NN)c1ccccc1 (centres undefined)
inactive: [1] -30% | [2] | [3]

CN1CC[C@]23c4c5ccc(O)c4O[C@H]2[C@@H](O)C=C[C@H]3[C@H]1C5
inactive: [1] 19.5% | [2] | [3]

O=C1c2ccccc2C(=O)c2c1ccc(O)c2O
inactive: [1] -18.6% | [2] | [3]

O=C1OC(c2ccc(O)c(S(=O)(=O)O)c2)(c2ccc(O)c(S(=O)(=O)O)c2)c2c(Br)c(Br)c(Br)c(Br)c21
inactive: [1] 32.9% | [2] | [3]

N#CCC(=O)NN
inactive: [1] -12.5% | [2] | [3]

COc1cc2c3cc1Oc1cc(ccc1O)C[C@@H]1c4c(cc(OC)c(O)c4Oc4ccc(cc4)C[C@@H]3N(C)CC2)CC[N+]1(C)C
inactive: [1] -16.5% | [2] | [3]

Cc1cc(NS(=O)(=O)c2ccc(N)cc2)nc(C)n1
inactive: [1] -28.1% | [2] | [3]

CC(=O)c1cc2ccccc2s1
inactive: [1] -31.8% | [2] | [3]

CCCCC(O)/C=C(C)/C=C/C=C/C(=O)N1CCCC1=O (centres undefined)
inactive: [1] -13.9% | [2] | [3]

CC(CN(C)C)C(C)(O)Cc1ccc(Cl)cc1 (centres undefined)
inactive: [1] 33.9% | [2] | [3]

CCOc1nc2cccc(C(=O)O)c2n1Cc1ccc(-c2ccccc2-c2nn[nH]n2)cc1
inactive: [1] 27.1% | [2] | [3]

NCCNCCNCCNCCN
inactive: [1] -17.9% | [2] | [3]

O=C(O)C(S)C(S)C(=O)O (centres undefined)
inactive: [1] -24.2% | [2] | [3]

O=P(O)(O)OCC(O)CO (centres undefined)
inactive: [1] 14.9% | [2] | [3]

O=[N+]([O-])c1ccc(/C=N\O)o1
inactive: [1] 8.52% | [2] | [3]

CC(C)Cc1ccc(CC(=O)O)cc1
inactive: [1] -19.8% | [2] | [3]

Cc1ccsc1/C=C/C1=NCCCN1C
inactive: [1] -24.4% | [2] | [3]

NS(=O)(=O)c1cc2c(cc1Cl)NC(C(Cl)Cl)NS2(=O)=O (centres undefined)
inactive: [1] -21% | [2] | [3]

O=c1[nH]c(=O)n([C@H]2CCCO2)cc1F
inactive: [1] -34.9% | [2] | [3]

Cc1nc2ccccn2c(=O)c1CCN1CCC(C(=O)c2ccc(F)cc2)CC1
inactive: [1] 25.5% | [2] | [3]

CN(C)CCOC(=O)COc1ccc(Cl)cc1
inactive: [1] 14.4% | [2] | [3]

CC(=O)N(CC(O)CO)c1c(I)c(C(=O)NCCO)c(I)c(C(=O)NCC(O)CO)c1I (centres undefined)
inactive: [1] -10.6% | [2] | [3]

C/C=C1\[C@H]2C=C(C)C[C@]1(N)c1ccc(=O)[nH]c1C2
inactive: [1] 25.8% | [2] | [3]

O=C1OC2(c3ccccc31)c1cc(Br)c(O)c(Br)c1Oc1c2cc(Br)c(O)c1Br
inactive: [1] 23.8% | [2] | [3]

NC(=O)n1c(O)c(C(=O)c2cccs2)c2cc(Cl)ccc21
inactive: [1] 15% | [2] | [3]

NCc1ccc(S(N)(=O)=O)cc1
inactive: [1] -17.9% | [2] | [3]

CC(C)=CCC/C(C)=C/CO
inactive: [1] -28.2% | [2] | [3]

COc1cc2c(cc1OC)CN(C(=O)[C@H](C)N[C@@H](CCc1ccccc1)C(=O)O)[C@H](C(=O)O)C2
inactive: [1] -27.9% | [2] | [3]

CCCCCCCCCCCCSCCOCCO
inactive: [1] -41.3% | [2] | [3]

O=c1[nH]c2ccccc2n1C1CCNCC1
inactive: [1] -18% | [2] | [3]

CCN(Cc1ccncc1)C(=O)C(CO)c1ccccc1 (centres undefined)
inactive: [1] -24.3% | [2] | [3]

CC(N)CCCC(C)(C)O (centres undefined)
inactive: [1] -22.7% | [2] | [3]

CC(C)CCOC(=O)c1ccc(N(C)C)cc1
inactive: [1] -19.6% | [2] | [3]

NS(=O)(=O)c1cc2c(cc1Cl)NC(CC1CCCC1)NS2(=O)=O (centres undefined)
inactive: [1] 19% | [2] | [3]

O=C(c1ccccc1)C(O)c1ccccc1 (centres undefined)
inactive: [1] 17.3% | [2] | [3]

Cc1ccccc1C(=O)Nc1ccc(C(=O)N2CCCC(N(C)C)c3ccccc32)cc1 (centres undefined)
inactive: [1] 11.8% | [2] | [3]
